Experimental data: PubChem BioAssay AID1240 (Sanford-Burnham Center for Chemical Genomics, 2008)
In all, about 50,000 compounds went through this assay and about 800 (1.6%) showed an effect of 50% or more. The full list was thinned out, with strong results kept by preference.

target: Bcl-2-like protein 10 (Homo sapiens) (UniProt Q9HD36); assay: TR3 peptide-Bcl-B binding displacers, biochemical primary FP assay, phenotype converters (AID 1240); conditions: GST-Bcl-B / FITC-TR3 peptide fluorescence polarization; stronger effect = higher value; compound at 3.75 mg/L;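 further: 0% = Bcl-B with tracer peptide and DMSO and 100% = tracer peptide lacking Bcl-B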
Sequence (Q9HD36 whole entry, looked up): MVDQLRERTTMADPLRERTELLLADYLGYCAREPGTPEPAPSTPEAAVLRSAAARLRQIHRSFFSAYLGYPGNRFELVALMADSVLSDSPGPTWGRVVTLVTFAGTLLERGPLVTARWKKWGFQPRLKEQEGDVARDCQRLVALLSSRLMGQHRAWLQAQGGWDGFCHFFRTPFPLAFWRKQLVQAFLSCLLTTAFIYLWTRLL

Structure (SMILES)	displacement
CCOc1ccc2noc3c2c1C(=O)c1ccccc1-3	123%
Cn1c(=O)cc(-c2ccccc2)c2cc(Cl)ccc21	14.7%
Cc1ccc(C(=O)Nc2ccccc2C(=O)NC(Cc2c[nH]c3ccccc23)C(=O)O)cc1 (configuration not stated)	7.1%
O=C(/C=C/c1ccccc1)Nc1ccc(-c2nc3ccccc3o2)c(O)c1	127%
Cc1cc(C)c(C=C2C(=O)c3ccccc3C2=O)cc1C	-1.6%
Cc1ccc2oc(-c3cc(N)ccc3O)nc2c1	5.4%
N#C/C(=C\c1ccc(-c2cccc(Cl)c2)o1)c1ccc(Cl)cc1	-3.8%
COc1cccc(CN2CCN(Cc3cc(OC)ccc3OC)CC2)c1	-9%
O=C1CCCC2=C1C(c1ccc([N+](=O)[O-])cc1)C1=C(CCCC1=O)N2c1ccc(Cl)cc1	17.8%
CCc1ccccc1NC(=O)c1cncc(Br)c1	5.4%
C=CCN1C(=O)/C(=C\c2cc(C)n(-c3ccc([N+](=O)[O-])cc3)c2C)SC1=S	14.9%
O=C(NCc1ccccn1)C(=O)N/N=C/c1ccccc1C(F)(F)F	-19.3%
O=C(O)C(Cc1ccccc1)N1C(=O)/C(=C/c2ccc(O)cc2)SC1=S (configuration not stated)	-23.7%
Cc1cccc([N+](=O)[O-])c1N=Cc1ccc(N(C)C)cc1	-4.5%
O=c1/c(=C\c2cccc(OS(=O)(=O)c3cccc([N+](=O)[O-])c3)c2)sc2nc3ccccc3n12	101%
O=C1NC(=Nc2cccc(O)c2)S/C1=C\c1ccc(F)cc1	75.8%
Cc1nc(-c2ccccc2)nc2[nH]ccc(=O)c12	11.9%
O=C(Nc1ccc2nn(-c3ccc(F)cc3)nc2c1)c1cc2ccccc2o1	2.5%
COc1ccccc1OCCn1cc(/C=C2/C(=O)NC(=O)N(c3ccccc3)C2=O)c2ccccc21	1.6%
Cc1cc(/C=C2\C(=O)NC(=O)N(c3ccc4c(c3)OCO4)C2=O)c(C)n1-c1cccnc1	136%
CCOC(=O)C1=C(O)/C(=C/c2ccc(Cl)cc2)SC1=Nc1ccc(C)cc1	5.9%
COc1ccc(/C=C/C(=O)c2ccc([N+](=O)[O-])cc2)cc1	105%
Nn1c(Nc2ccccc2)nc2ccccc2c1=O	-15.5%
CC(C)CCOC(=O)c1ccc2c3c(onc13)-c1ccccc1C2=O	21%
O=C1OC(c2cccc(F)c2)=N/C1=C\c1ccc(F)cc1	-2.2%

Structure (SMILES)	displacement
Cc1sc2ncn(/N=C/C=C3\N(C)c4ccccc4C3(C)C)c(=O)c2c1C	75.7%
CN1C(=O)/C(=C/c2ccc3c(c2)OCO3)SC1=S	80.3%
O=C1NC(=O)N(c2ccccc2)C(=O)/C1=C\c1ccc(-c2ccccc2[N+](=O)[O-])o1	2.7%
COC(=O)C1=NN(C(=O)c2ccccc2)C(O)(C(C)(C)C)C1 (configuration not stated)	-3.6%
Cc1cc(/C=N/O)c(C)n1-c1ccc(F)cc1	12.6%
CC(=O)NC1=NC(=O)/C(=C\c2ccc3c(c2)OCO3)S1	130%
O=C1OC(c2cccc(Cl)c2)=N/C1=C\c1ccccc1[N+](=O)[O-]	7%
COC(=O)c1ccc(NC(=O)c2ccoc2C)cc1	-2.7%
N#C/C(=C\c1ccc(-c2ccc(Cl)c(Cl)c2)o1)c1ccccc1	135%
COC(=O)CSc1nnc2n(-c3ccc(OC)cc3)c(=O)c3c4c(sc3n12)CCCC4	5.6%
O=C1OC(c2ccccc2F)=N/C1=C\c1cccc([N+](=O)[O-])c1	9.9%
C/C=C/COC(=O)C1=C(C)NC(=O)NC1c1cc(Cl)c(O)c(OC)c1 (configuration not stated)	8.4%
N#C/C(=C/c1cccc(Cl)c1)c1nc(-c2ccc(Cl)cc2)cs1	-4.7%
Cc1cc(C(=O)Nc2cccc(C)c2C)ccc1[N+](=O)[O-]	15.9%
FC(F)(F)c1ccccc1CN1CCN(Cc2c[nH]c3ccccc23)CC1	-5.2%
O=C(O)c1ccc(CN2CCOCC2)cc1	13.7%
N#C/C(=C\c1ccc(O)cc1)c1nc(-c2ccc(-c3ccccc3)cc2)cs1	21.6%
COc1cccc(Nc2nc(-c3ccc(S(=O)(=O)N4CCOCC4)cc3)cs2)c1	10.4%
O=C(CC1S/C(=N\N=C\c2ccccc2)NC1=O)Nc1ccc(C(=O)O)cc1 (configuration not stated)	69.5%
O=C1CC(N2CCC(O)CC2)C(=O)N1c1ccc(Cl)cc1 (configuration not stated)	-4.9%
CC(C)N(Cc1ccccc1)S(=O)(=O)c1ccc(F)cc1	12.3%
COC(=O)C1=C(C(=O)OC)SC(=C2C(=S)C(C)(C)N(C(=O)c3cccc(C)c3)c3cc(OC)ccc32)S1	-7.2%
CCc1cc(C)cc(OCCn2cc(C=C3C(=O)NC(=S)NC3=O)c3ccccc32)c1	14.7%
O=C(NC1CCCCC1)c1ccc(Cl)c(Cl)c1	3.3%
Cc1ccccc1OCC(=O)Nc1ccccc1CO	-7.8%

Structure (SMILES)	displacement
Cc1ccc(N2NC(=O)/C(=C/c3ccc(-c4ccc(S(N)(=O)=O)cc4)o3)C2=O)cc1	5.6%
O=C(NC(=S)Nc1ccc(N2CCCCC2)c(Cl)c1)c1ccco1	-7.1%
Cc1ccc(S(=O)(=O)N/N=C/c2ccc(-c3ccc([N+](=O)[O-])cc3C)o2)cc1	52.8%
CC1=NN(C(N)=S)C2(O)CC3C(C12)C3(C)C (configuration not stated)	7.5%
COCCN1C(=O)/C(=C\c2ccc3c(c2)OCO3)C(C(=O)OC)=C1C	-8%
CCN(CC)Cc1c(O)ccc2c(-c3ccccc3)cc(=O)oc12	-8.3%
Cc1sc(NC(=O)c2ccc(Br)o2)c(C(N)=O)c1C	10%
CN(C)c1ccc(/C=C/C(=O)c2ccc3c(c2)OCCO3)cc1	-18.8%
N#C/C(=C/c1ccc(I)o1)c1ccc(Cl)cc1	-24.1%
O=[N+]([O-])c1ccc(COc2ccccc2/C=N/Nc2nc3ccccc3s2)cc1	-2.1%
Cc1cc(/C=C2/NC(=O)NC2=O)c(-c2ccccc2)n1-c1ccccc1	-5.1%
COc1ccccc1N1C(=O)NC(=O)/C(=C\c2cc3ccccc3n2C)C1=O	165%
O=C(N/N=C/c1ccc(Br)c([N+](=O)[O-])c1)c1cccs1	113%
COc1cc(OC)c(OC)cc1CNc1cccc(C)c1	4.3%
Cc1c(NC(=S)NC(=O)c2ccco2)cccc1-c1nc2ncccc2o1	9.2%
CN(C)/C=C1\N=C(c2ccccc2Br)OC1=O	-1.7%
N#Cc1c(NC(=O)c2ccc(C(=O)O)cc2C(=O)O)sc2c1CCCC2	11%
O=C(/C=C/c1ccc(-c2cccc([N+](=O)[O-])c2)o1)c1cc2ccccc2o1	119%
COc1ccc(/C=C/C(=O)/C=C/c2ccc(N(C)C)cc2)cc1	-3%
CN1C(=O)/C(=C/c2ccc(O)c(O)c2)SC1=S	14%
Cc1ccc(-c2csc(/C(C#N)=C/c3ccsc3)n2)cc1	-5.9%
Cc1ccc2nsnc2c1NC(=O)c1ccc(Br)o1	15.6%
O=C(NNC(=O)c1cc([N+](=O)[O-])ccc1Cl)c1ccc([N+](=O)[O-])cc1	-4.8%
CCOC(=O)C1=C(O)/C(=C\c2ccc(OCC)cc2)N=C1C	18.1%
C=CCOC(=O)C1=C(C)NC(C)=C(C(=O)OCC=C)C1c1ccc(C)o1	12.2%

Structure (SMILES)	displacement
Nc1sc(=S)nc2sc3c(c12)CCN(Cc1ccccc1)C3	74%
CCOn1c(=O)c(-c2cccs2)[n+]([O-])c2ccccc21	121%
Cc1ccc(NC2C=CS(=O)(=O)C2)cc1C (configuration not stated)	6.7%
Cc1ccc(N(CC(=O)NCCc2ccccc2)S(C)(=O)=O)cc1Cl	19.2%
O=S1(=O)CCC(NC(=S)N/N=C/c2cccc3ccccc23)C1 (configuration not stated)	5.1%
Cc1ccc(C(=O)N2C(C)CCCC2C)cc1[N+](=O)[O-] (configuration not stated)	-4%
COc1ccccc1C=C1C(=O)c2ccccc2C1=O	11.5%
CCOc1ccc(N2C(=O)NC(=O)/C(=C/c3cc(Br)c(OCC)c(OC)c3)C2=O)cc1	-6.7%
Cc1cccc(N2C(=O)c3cccc4c(N5CCOCC5)ccc(c34)C2=O)c1	154%
COc1ccc(/C=c2\sc3nnc(-c4ccccc4)n3c2=O)c(OC)c1	28%
FC(F)(F)c1ccccc1CN1CCN(C2CCCCC2)CC1	1.4%
O=C(Oc1cccc(/C=C2/SC(=S)N(c3ccccc3)C2=O)c1)c1ccco1	-17.2%
O=C1OC(c2cccc(Cl)c2)=N/C1=C\c1ccc(OC(=O)c2cccc([N+](=O)[O-])c2)cc1	71.9%
N/C(=N\c1nc2ccccc2o1)NC(=O)c1ccc(F)cc1	1.4%
COc1ccc(C(=O)Nc2ccccc2C(=O)NCCCn2ccnc2)cc1	11.9%
COc1ccc(/C=C2/SC(=O)N(CC(=O)Nc3cc(C)on3)C2=O)cc1OC	12.8%
CC(=O)c1ccc(NC(=O)c2ccc3c(c2)C(=O)N(c2ccc(C)c(C)c2)C3=O)cc1	8.9%
COc1ccc(C2=N/C(=C/c3ccccc3F)C(=O)N2c2ccccc2)cc1	125%
CCOC(=O)C1=C(O)/C(=C/c2ccc(N(C)C)cc2)SC1=Nc1cccc(Cl)c1	-53.7%
O=C(N/N=C/c1cccs1)C(=O)NC1CCCCC1	7.6%
COc1cc(/C=C2/SC(=S)N(CC(=O)O)C2=O)ccc1OCc1ccccc1	1.7%
CC1CCc2c(sc(NC(=O)/C=C/c3ccccc3)c2C(N)=O)C1 (configuration not stated)	10.5%
